High-throughput results: PubChem BioAssay, Broad Institute
The sample as a whole holds a higher share of hits than the screen did.
Tg IFNy HTS – T. gondii growth inhibition with IFN-gamma, primary screen, cell-based | Toxoplasma gondii growth in IFN-gamma-treated host cells; stronger effect = lower value | activity change, negative = inhibition, % (test concentration not listed) | 69,000 compounds, 3.8% hits; in the data active = activity change below about -70%, passing the limit was not always enough;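 also: host cells are HeLa cells infected with Toxoplasma gondii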
Starred values were filed as active, the others as inactive; i = inactive; ! = not active in a repeat.

SMILES	Tg IFNy HTS
Cc1cccnc1CC(C)Nc1cc(N2CCOCC2)nc(N)n1 (configuration not stated)	6
C/C=C/c1ccc([C@H]2[C@@H](CO)N(S(=O)(=O)CC)[C@H]2CN(C)C(=O)CC)cc1	16
Cc1cc(-c2nccn2Cc2cc(-c3cccnc3)no2)oc1C	-2
Cc1c(C2CC(=O)Nc3c2c(-c2cccnc2)nn3C)oc2ccccc12 (configuration not stated)	-3
Cc1ccc(S(=O)(=O)Nc2ccc3c(c2)C(=O)N([C@H](C)CO)C[C@H](C)[C@@H](CN(C)Cc2ccc(C(F)(F)F)cc2)O3)cc1	14
O=C(COc1nc2ccccc2s1)N1c2ccccc2Sc2ccccc21	0
CCOC(=O)c1nc(NCc2ccc(OC)cc2)c2ccccc2n1	57
O=C1CSC2=NCN(c3ccc(Br)cc3)CN12	28
CCOC(=O)c1c(/C=C/c2ccccc2)nn(-c2ccccc2)c1C	-60
COc1ccc(-c2ccnc(SC)n2)cc1	-82*
O=C(NCc1nc(Cc2cccs2)no1)c1cccc2ccnn12	-53
COC(=O)CCn1cc(CN2CCCC2c2ccccn2)cn1 (configuration not stated)	14
O=C1C(Cl)=C(NCCN2CCOCC2)C(=O)c2ncccc21	-80*
O=C1NCCCC[C@@H]1NS(=O)(=O)NCc1ccccc1	3
COc1ccc(C)cc1Nc1nc(-c2nnc(-c3ccc(Cl)cc3)o2)nc2ccccc12	89
CC(C)(Oc1ccc(Cl)cc1)C(=O)N1CSCC1C(=O)O (configuration not stated)	10
O=C(C[C@]12COC[C@H]1CN(Cc1ccccc1F)C2)N1CCOCC1	-67
Cc1cc2cc(NC(=O)c3nc4ccccc4n(C)c3=O)cc(Cl)c2o1	28
CCc1ccc(CNC(=O)Cn2ncc3c(N4CCOCC4)ncnc32)cc1	279
O=C(NCCN1CCN(c2ncccn2)CC1)C1CCOC1 (configuration not stated)	2
CC(C)c1ccc(NC2CCCN(C(=O)Cc3c[nH]c(=O)[nH]c3=O)C2)cc1 (configuration not stated)	-7
COc1cccc(-c2noc3c2CN(c2ccc(C)nn2)CC3)c1	-13
Cc1ccc(-c2coc(-c3ccc(NC(=O)Nc4ccccc4C)cc3)n2)c(C)c1	0
Cc1nc(-c2cn(C(C)C)c3ncccc23)sc1C(=O)N1CCC2(CC1)OCCO2	-67
COC(=O)c1cc(C)nc2c1c(=O)nc(SCc1nc(-c3ccc(Cl)cc3)oc1C)n2C1CC1	-25
SMILES	Tg IFNy HTS
COc1ccc(-c2nc3c(s2)CN(S(=O)(=O)c2c(C)cc(C)cc2C)CC3)cc1	5
CC(O)Cn1ccnc1-c1ccc2cccc(F)c2n1 (configuration not stated)	-11
CCOc1ccc(-c2nc3c(s2)CN(C(=O)Nc2cc(C)ccc2C)CC3)cc1	-112*
COc1ccc2c3c(n(C)c2c1)[C@@H](CO)N(C)CC31CCN(C(=O)NC(C)C)CC1	5
CCC1COC2(CCN(C(=O)C3CCCO3)C2)C1 (configuration not stated)	65
Cc1noc(C)c1S(=O)(=O)Nc1ccc2c(c1)C(=O)N([C@@H](C)CO)C[C@@H](C)[C@@H](CN(C)C(=O)NC1CCCCC1)O2	-8
CCOc1ccc(-c2cc3c(=O)n(Cc4nc(-c5ccccc5C)oc4C)ccn3n2)cc1	37
Nc1cc(-c2cn[nH]c2C2CCCN(S(=O)(=O)c3ccccc3)C2)ccn1 (configuration not stated)	-39
Fc1ccc(C(CCCN2CCN3CCCCC3C2)c2ccc(F)cc2)cc1 (configuration not stated)	-62
Cn1c(=O)c(-c2nc(-c3ccccc3Br)no2)c(O)c2cc(F)ccc21	-47
C=C1/C(=C\C=C2/CCC[C@]3(C)[C@@H]([C@H](C)/C=C/C=C/C(O)(CC)CC)CC[C@@H]23)C[C@@H](O)C[C@@H]1O	11
CCc1nc(OCC(=O)Nc2ccc(C)cc2)c2ccccc2n1	2
COc1cccc2c(=O)c3ccccc3oc12	39
C/C=C/c1ccc(C2[C@H]3CNC[C@@H]2N3C(=O)Nc2ccccc2Cl)cc1 (some centres not stated)	44
CCOc1cccc(C2c3[nH]c4ccccc4c3CCN2C(=O)c2ccccc2OC)c1 (configuration not stated)	-105*
CC(C)c1nc(CN(C)C(=O)COc2cccnc2)cs1	-50
CC(=O)N[C@@H](C)C(=O)N(C)Cc1ccccc1OCC(C)C	-1
CN(C)c1cccc(C(=O)N2CCc3c([nH]c4ccccc34)C2c2ccc(F)cc2)c1 (configuration not stated)	-94*
O=C(c1ccco1)N1CCC2(CC1)CN(c1cccc(F)c1)C2=O	-6
CCc1csc(CNC(=O)C(C)n2cnc3ccccc32)n1 (configuration not stated)	18
Cc1cc(C)cc(C(=O)NCCc2sc(-c3ccc(F)cc3)nc2C)c1	-77*
COc1ccc(-c2nc(CCNC(=O)c3ccc(OC)c(OC)c3)cs2)cc1	i
C[C@H](CO)N1C[C@H](C)[C@@H](CN(C)C(=O)Nc2ccc(C(F)(F)F)cc2)OCCCC[C@H](C)Oc2ccc(NS(=O)(=O)c3cn(C)cn3)cc2C1=O	143
N#Cc1ccc(OCc2c(Cl)sc3ccc(Cl)cc23)cc1	-6
Cc1ccccc1-c1nc(CN(C)S(=O)(=O)c2ccc(Cl)cc2)c(C)o1	16
SMILES	Tg IFNy HTS
O=C(CN1CCOCC1)N1CC(=O)N2[C@H](C1)[C@H](c1ccc(C3=CCCCC3)cc1)[C@@H]2CO	5
Cc1ccc([N+](=O)[O-])cc1S(=O)(=O)N(C)/N=C/c1cnc2ccc(Br)cn12	-80*
Cc1cc(-c2ncc(CC(=O)Nc3ccc(-c4cnccn4)cn3)cc2C)ccn1	-28
CC(C)[C@H]1CC=CC[C@@H](C)Oc2ccccc2C(=O)N(C)[C@H](Cc2ccccc2)C(=O)N1 (mixture of isomers)	-52
O=c1[nH]c(=O)c2cc(S(=O)(=O)NCC3(c4ccccc4)CCCC3)ccc2[nH]1	114
O=C(CC(=O)c1ccccc1O)c1ccc(F)cc1	-109*
CC(=O)Nc1ccc(C(=O)N(Cc2ccc(C)cc2)C2(C(=O)NCc3ccccc3)CCN(C(C)=O)CC2)cc1	-57
O=c1n(Cn2nnc3ccccc32)nc(C(F)(F)F)c2cccn12	70
Cc1cccn2cc(C(=O)N3CCCCC3CCc3ccccn3)nc12 (configuration not stated)	2
CC(C)c1nc(Cn2ccnc2C(C)Cc2ccc3c(c2)OCO3)no1 (configuration not stated)	18
Cc1ccc(S(=O)(=O)Nc2ccc3c(c2)C(=O)N([C@@H](C)CO)C[C@@H](C)[C@@H](CN(C)S(=O)(=O)c2cccs2)OCCCC[C@@H](C)O3)cc1	-99*
O=C(Cn1c(=O)cc(-c2nc(C3CC3)no2)c2ccccc21)Nc1cccc(F)c1	9
Cc1ccc(S(=O)(=O)Nc2ccc3c(c2)C(=O)N([C@H](C)CO)C[C@@H](C)[C@H](CN(C)Cc2ccc(C(F)(F)F)cc2)O3)cc1	-20
O=C(NCc1ccc(N2CCOCC2)cc1)c1csc(-c2ccc(N3CCCC3)nc2)n1	84
CCc1ccccc1S(=O)(=O)N1CCc2nc(-c3cccc(OC)c3)sc2C1	-91*
CCn1c(CNC(=O)C2CCC2)nc2c1CN(S(=O)(=O)c1ccc(Cl)cc1)CC2	-63
CCN(CC)Cc1cnc2n1CCN(C(=O)c1cc(C)on1)CC2	-5
COc1ccc(S(=O)(=O)Nc2ccc3c(c2)C(=O)N([C@@H](C)CO)C[C@H](C)[C@@H](CN(C)Cc2ccc(C(F)(F)F)cc2)OCCCC[C@H](C)O3)cc1	-129*
COC(=O)C[C@H]1CC[C@@H]2[C@@H](COc3ccc(NC(=O)Nc4cccc(C#N)c4)cc3C(=O)N2C)O1	-79*
COc1ccccc1C1(O)CCCN(CC(O)c2ccc(C)cc2)C1 (configuration not stated)	-42
c1ccc(CNc2ccc(C3c4ccccc4Oc4ccccc43)cc2)cc1	-97*
COc1ccc2[nH]cc(C3N4CC5(C)CN3CC(C)(C4)C5=O)c2c1 (configuration not stated)	11
O=c1nc(SCc2ccc(Cl)cc2)nc(-c2ccccc2)[nH]1	-44
CC(C)n1c(/C=C/[C@@H](O)C[C@@H](O)CC(=O)O)c(-c2ccc(F)cc2)c2ccccc21	-78*!
